Compound activity from PubChem.
VACV Venus inh: qHTS for Stage-Specific Inhibitors of Vaccinia Orthopoxvirus: Venus Reporter Primary qHTS; hit rate 0.46% among 330,000; Vaccinia virus Venus reporter expression, fluorescence; Potency, µM (highest dose often 36.5 µM), hits mostly inhibitors; calls by dose curve; tested in A549 cells; also: nearly all actives have a fitted effect of over 30% in size
HCV inh: qHTS Assay for Inhibitors of Hepatitis C Virus (HCV); Potency, µM (doses to about 41.8 µM), actives largely listed as inhibitors; hit rate 3.4% among 340,000; AID 651820, 2012; Huh7.5.1 HCVcc-Cre infection, luciferase reporter, 44 h; active = well fitted inhibition curve with a large enough effect; inconclusive = small, poorly fitted or top-dose-only effect, or another doubt; inactive = no such curve, though single readings can be large or run the other way
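HCVcc-Cre virus at an moi near 0.5 was added right after compound to cells cultured 4 h from seeding (1,000 cells/well). Luciferase activity was determined 44 h later, 15 min after substrate addition at RT.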
Vaccinia mCherry: qHTS for Stage-Specific Inhibitors of Vaccinia Orthopoxvirus: mCherry Reporter Primary qHTS; Potency, µM (series often up to 36.5 µM), usual class: inhibitors; hit rate 0.63% among 310,000; Vaccinia virus mCherry reporter infection, fluorescence; calls by dose curve; tested in A549 cells; also: nearly all actives have a fitted effect of over 35% in size
Marburg entry inh: qHTS for inhibitors of binding or entry into cells for Marburg Virus; Potency, µM (highest dose often 37.8 µM), usual class: inhibitors; Marburg virus pseudotyped entry inhibition, cell reporter; hit rate 1.8% among 300,000; AID 540276, 2011; calls by dose curve; tested in HEK293 cells
Lassa entry inh: qHTS for Inhibitors of binding or entry into cells for Lassa Virus. Lassa virus pseudotype entry inhibition, cell reporter. Potency, µM (highest dose often 37.9 µM), usual class: inhibitors. hit rate 1.2% among 300,000; calls by dose curve; tested in HEK293 cells; also: nearly all actives have a fitted effect of over 50% in size
Of the large screens only hits and unclear results are named; the others gave an inactive call. Sampled rows, rich in hits. Any-hit rate of the full collection: about 4.6%.

O=c1[nH]c(O)c(/C=C2/C=CC(c3cc(Cl)ccc3Cl)=N2)c(=O)[nH]1	HCV inh 31.6µM, Marburg entry inh inconclusive, Lassa entry inh 13µM
c1ccc2c(c1)[nH]c1c3ccccc3sc21	HCV inh 11µM (no result: Marburg entry inh, Lassa entry inh)
COc1ccc(CC(=O)Nc2cc(S(=O)(=O)Nc3ccc(OC)cc3)ccc2OC)cc1	HCV inh 13µM (no result: VACV Venus inh, Vaccinia mCherry, Marburg entry inh, Lassa entry inh)
CCn1c(-c2ccccc2F)nc2cc(NC(C)=O)cc(C(=O)N(C)Cc3cn(C)nc3C)c21	none (no result: HCV inh, Marburg entry inh, Lassa entry inh)
CC(C)n1c(SCC(=O)Nc2ccc3c(c2)OCO3)nc2c1c(=O)n(C)c(=O)n2C	HCV inh inconclusive
O=C(C=Cc1cccnc1)c1ccccc1	HCV inh inconclusive, Marburg entry inh 13µM, Lassa entry inh inconclusive
Nc1cc(=O)[nH]c(SCC(=O)N2CCCC2)n1	none (no result: VACV Venus inh, Vaccinia mCherry, Marburg entry inh, Lassa entry inh)
Cc1cc(F)ccc1O[C@H]1C=C[C@@H](c2ccc3c(c2)OCO3)O[C@@H]1CO	none (no result: VACV Venus inh, HCV inh, Vaccinia mCherry, Lassa entry inh)
C/C(=N/NC(=O)c1cccs1)c1ccc(NC(=O)COc2ccc(Cl)cc2Cl)cc1	Marburg entry inh inconclusive, Lassa entry inh 13µM
COc1cccc(/C=C/C(=O)c2c(O)cc(C)oc2=O)c1O	Marburg entry inh inconclusive
O=P(c1ccccc1)(c1ccccc1)c1nc(-c2ccc(Cl)cc2)oc1N1CCOCC1	HCV inh 10µM, Marburg entry inh inconclusive (no result: VACV Venus inh, Vaccinia mCherry)
COc1ccc(Br)cc1C(=O)Nc1ccccc1N1CCN(C(=O)c2ccccc2)CC1	VACV Venus inh inconclusive, HCV inh 11µM, Vaccinia mCherry inconclusive, Marburg entry inh inconclusive, Lassa entry inh inconclusive
CC(=O)Nc1nc(C)c(-c2csc(Nc3cccc([N+](=O)[O-])c3)n2)s1	VACV Venus inh inconclusive, HCV inh inconclusive, Vaccinia mCherry 5.01µM, Marburg entry inh 14.1µM, Lassa entry inh inconclusive
COc1ccc(C(=O)C[n+]2cccc3cc(Cl)ccc32)cc1	none (no result: HCV inh, Marburg entry inh, Lassa entry inh)
O=c1c2ccccc2oc2ccc(-c3ccoc3)cc12	none (no result: HCV inh, Marburg entry inh, Lassa entry inh)
CC(C)n1cc(/C=C2/NC(=O)NC2=O)c2ccccc21	HCV inh inconclusive, Vaccinia mCherry inconclusive
C=C1CCN(C(C)C(=O)O)S(=O)(=O)c2ccccc21 (centres undefined)	HCV inh 1.4µM (no result: Marburg entry inh, Lassa entry inh)
COc1ccc(NS(=O)(=O)c2cc(NC(=O)Cc3cccs3)ccc2C)cc1	Marburg entry inh inconclusive, Lassa entry inh 1.8µM
O=C1C(Nc2ccccc2)=C(N2CCCCC2)C(=O)c2ccccc21	VACV Venus inh inconclusive, HCV inh 10µM, Marburg entry inh inconclusive
Cc1cc(C(=O)NCc2nnc3n2CCN(Cc2ccc4c(c2)Cc2ccccc2-4)CC3)c(C)o1	none (no result: HCV inh, Marburg entry inh, Lassa entry inh)
CCOc1ccc2nc(SCC(=O)N3CCCCCC3)c(C#N)cc2c1	HCV inh 7.94µM, Vaccinia mCherry inconclusive, Marburg entry inh inconclusive
CCn1c2ccccc2c2cc(NC(=O)C3CCN(S(=O)(=O)c4cccs4)CC3)ccc21	HCV inh 4µM
Ic1ccc(/C=C2\C=Cc3ccccc32)cc1	none (no result: HCV inh, Marburg entry inh, Lassa entry inh)
COCCN1C(=O)NC(c2cccc(F)c2)C(C(C)=O)=C1C (centres undefined)	none (no result: VACV Venus inh, HCV inh, Vaccinia mCherry, Lassa entry inh)
O=[N+]([O-])c1cc(S(=O)(=O)C(F)(F)F)ccc1N1CCN(c2ccccc2)CC1	Marburg entry inh inconclusive, Lassa entry inh inconclusive
C/C(=N/NC(=O)c1ccc(C)s1)c1cccc(NC(=O)COc2ccc(Cl)cc2Cl)c1	Marburg entry inh inconclusive (no result: Vaccinia mCherry)
COc1ccccc1NC(=O)C1=C(C)Nc2nc(-c3ccco3)nn2C1c1ccccc1F (centres undefined)	none (no result: HCV inh)
COc1cc(/C=N/N=C(N)N)ccc1OCc1ccccc1Cl	HCV inh 14µM (no result: VACV Venus inh, Vaccinia mCherry, Marburg entry inh, Lassa entry inh)
O=C(COc1ccccc1Cl)Nc1nc(-c2ccncc2)cs1	HCV inh 22µM, Marburg entry inh inconclusive, Lassa entry inh inconclusive
CN(C(=O)CSc1nc2ccccc2n1CC(=O)N(C)c1ccc(F)cc1)c1ccccc1	none (no result: HCV inh, Marburg entry inh)
CCC(=O)Nc1ccc(C(=O)OCc2ccccc2)cc1	Marburg entry inh inconclusive
O=C(NCCc1csc(-c2cccnc2)n1)c1c(F)cccc1F	HCV inh 11µM
O=C(Nc1cc([N+](=O)[O-])ccc1N1CCCC1)c1ccco1	none
CCOc1ccccc1OCCCC(=O)Nc1ccc(Cl)c(S(=O)(=O)N2CCOCC2)c1	HCV inh 7.94µM (no result: VACV Venus inh, Vaccinia mCherry, Marburg entry inh, Lassa entry inh)
CC1(C)Cc2c(sc3[nH]c(=S)n(Cc4ccccc4)c(=O)c23)CO1	Marburg entry inh inconclusive, Lassa entry inh 6.51µM
COC(=O)c1cc2oc3ccccc3c2n1Cc1c(C)cc(C)cc1C	Marburg entry inh inconclusive (no result: HCV inh, Lassa entry inh)
COc1ccc(-c2nc(CCNC(=O)c3cccs3)cs2)cc1	HCV inh 35µM, Lassa entry inh inconclusive (no result: Marburg entry inh)
O=C(COc1ccc(S(=O)(=O)NC2CCCCC2)cc1)N1CCN(c2cccc(Cl)c2)CC1	HCV inh 7.1µM, Marburg entry inh inconclusive, Lassa entry inh inconclusive (no result: VACV Venus inh, Vaccinia mCherry)
CCC(=O)NC(c1cccs1)c1ccc2cccnc2c1O (centres undefined)	VACV Venus inh inconclusive, HCV inh 3.5µM, Vaccinia mCherry inconclusive (no result: Marburg entry inh, Lassa entry inh)
COc1cc(=O)n2c(c1C(=O)N(C)Cc1nonc1C)CCN(Cc1ccsc1)CC2	none (no result: HCV inh, Marburg entry inh, Lassa entry inh)
CC1=C(C(=O)Nc2ccc3[nH]ncc3c2)C(c2ccc(F)cc2)NC(=O)N1 (centres undefined)	none (no result: VACV Venus inh, HCV inh, Vaccinia mCherry, Marburg entry inh)
COc1ccc(NC(=S)N(CCCN2CCOCC2)Cc2cn(C)c3ccccc23)cc1	HCV inh inconclusive, Marburg entry inh inconclusive, Lassa entry inh inconclusive
CCOc1ccc(-c2nnc(SCC(=O)Nc3ccc4c(c3)c3ccccc3n4CC)n2N)cc1	HCV inh 4µM, Marburg entry inh 12µM, Lassa entry inh inconclusive (no result: VACV Venus inh, Vaccinia mCherry)
O=[N+]([O-])c1cc(S(=O)(=O)Nc2ccccc2)ccc1N1CCN(c2ccccc2)CC1	VACV Venus inh inconclusive, HCV inh 12.6µM, Vaccinia mCherry inconclusive, Marburg entry inh inconclusive, Lassa entry inh inconclusive
CCCN(CCC)C(=O)Cn1c(=O)n(-c2ccc(OC)cc2OC)c(=O)c2c3c(sc21)CCC3	none (no result: HCV inh)
Cc1cc[n+](CC(=O)c2ccccc2)c2ccccc12	Marburg entry inh inconclusive, Lassa entry inh inconclusive
CC1(C)Cc2c(sc3c2c(=N)n(Cc2ccco2)c(=O)n3Cc2ccc(F)cc2)CO1	VACV Venus inh inconclusive, HCV inh inconclusive, Marburg entry inh inconclusive, Lassa entry inh 7.08µM (no result: Vaccinia mCherry)
CCOc1ccc(N(CC(=O)NC2CCCC2)C(=O)CSc2nnc(COc3ccccc3)o2)cc1	HCV inh 22µM, Marburg entry inh inconclusive
